The values below come from PubChem BioAssay AID463173 (ICCB-Longwood Screening Facility, Harvard Medical School, 2010).

Out of some 52,000 compounds screened, about 4,300 (8.3%) were called active. This excerpt belongs to a sample that is enriched for actives. A number with no mark means an inactive call. No stated cut-off is given here; in the data, active means survival mostly below about 52% (no sharp cut-off); inactive means mostly above about 56%.

For this experiment, the system named is DeltatarO mutant. The experiment is described as follows: growth inhibition of S. aureus wild type versus tarO mutant, primary screen, teichoic acid synthesis inhibitors, RN4220, OD600 (AID 463173). The conditions noted are these: OD600, 18 h, active compounds read low, screened at 18.75 µg/mL (by protocol).
Turning to `O=C(CN1C(=O)COc2ccc(S(=O)(=O)N3CCCCC3)cc21)NCCc1ccc(Cl)cc1`, the survival is 73%. Next, `O=C(CCn1c(=O)oc2ccccc21)n1c(=O)oc2ccccc21`: 108%. Next, `COc1ccc(N(CC(=O)N2CCN(c3ccc(F)cc3)CC2)S(=O)(=O)c2c(C)n[nH]c2C)cc1`: 70%; `COc1ccc(OC)c(CCNC(=O)C2=C(C)C(=O)OC23CCC(C)CC3)c1` (stereo not given): 86%.

Take `Cc1ccc2c(c1)-c1onc(C(=O)N3CCN(c4cc(Cl)ccc4C)CC3)c1CO2`: the survival was 57% (active). For `CCN(CC)CC(=O)Nc1ccc(-c2ccc(NC(=O)CN(CC)CC)cc2)cc1`, the survival was 113%. On to `Cc1ccc(C)c(NC(=O)c2cnc(N3CCCC3)nc2C)c1`, for which the survival was 94%.

For the compound `COc1ccc2nc(NS(=O)(=O)c3ccc(C)cc3)c(Nc3cc(Cl)ccc3OC)nc2c1`, the survival is 22% (active). Next, `COc1ccc(N2CCN(S(=O)(=O)CCNC(=O)c3ccc(C(F)(F)F)cc3)CC2)cc1`: 99%; `CCN(CC)S(=O)(=O)c1ccc2c(c1)c(=O)c(C(=O)NCCc1ccccc1)cn2C`: 85%; `O=S(=O)(c1ccccc1)c1nc(-c2ccccc2Cl)oc1N1CCCCCC1`: 27% (active). Next, `CCC(=O)C1=C(c2ccc(F)cc2)N(C(=O)CC)n2c(nnc2-c2ccc(OC)cc2)S1`: 66%; `COc1cc2ccccc2cc1C(=O)Nc1cccc(-c2nc3ccccc3o2)c1`: 7% (active). Next, `Cc1cc(C)c(OCC(=O)N(Cc2ccc(N(C)C)cc2)Cc2ccco2)c(C)c1`: 49%; `CCOC(=O)c1sc(N2N=C(C)CC2=O)nc1C`: 76%; `COc1ccccc1C(=O)NC1(C(F)(F)F)C(=O)Nc2c1c(=O)[nH]c(=O)n2-c1ccc(F)cc1` (stereo not given): 190%. As to `CCN(C(=O)Cn1c(=O)n(-c2ccccc2)c(=O)c2ccc(C(=O)NCc3ccc4c(c3)OCO4)cc21)c1cccc(C)c1`, the survival is 84%.

`CC(C)(C)c1ccc(CSc2n[nH]c(=O)[nH]c2=O)cc1`: the survival was 98%. Turning to `O=C(NCCc1ccc(Cl)cc1)C(=O)NCC(c1cccs1)S(=O)(=O)c1ccccc1` (stereo not given), the survival is 77%. In the case of `CCOC(=O)c1c(S(=O)(=O)N2CCCC(C(=O)Nc3cccc(C)n3)C2)c(C)n(C)c1C` (stereo not given), the survival was 87%. Next, `COc1cccc(N2CC(NC(=O)c3ccc4c(c3)OCO4)CC2=O)c1` (stereo not given): 92%; `Clc1cccc(CSc2nnc(C3CCNCC3)o2)c1`: 104%. The result for `CCOC(=O)/C(C#N)=C\C1=C(N2CCCC2)CC(C)(C)OC1` reads 91%; that for `CC(C)(C)c1ccc(OCC(=O)Nc2ccc(C(=O)OC3CCCCC3)cc2)cc1`, 71%; that for `Cc1ccccc1C(=O)Nc1cccc(C(=O)OCc2cc(=O)n3ccsc3n2)c1`, 72%.

In the case of `CCCOc1cccc(C(=O)NCc2cccnc2)c1`, the survival is 81%. Regarding `CCOC(=O)c1c(C)[nH]c(CCC(=O)NCc2ccc(F)cc2)c1C`, the survival is 89%. As to `Cc1cccc(OCc2nnc(SC(C)C(=O)O)n2Cc2ccccc2)c1` (stereo not given), the survival was 103%. `CCCOc1ccc(-c2nonc2NC(=O)c2cc(OC)c(OC)c(OC)c2)cc1OCCC`: the survival is 84%. In the case of `CCN(CC)c1nc(OCC(F)(F)F)nc(N(c2ccccc2)c2ccccc2)n1`, the survival was 76%. Next, `COc1ccc2oc(=O)c(C(=O)N3CCN(c4ccc(C)cc4)CC3)cc2c1`: 91%. As to `CC(C)(Oc1ccc(Cl)cc1)C(=O)Nc1ccc(-c2nc3ncccc3o2)cc1`, the survival was 52%.

On to `CCOc1cc(C(=O)N2CCn3c4c(c5cc(C)ccc53)CCCC42)cc(OCC)c1OCC` (stereo not given), for which the survival was 56%.

On to `O=c1ccc2cc(S(=O)(=O)NCc3ccc(Cl)cc3)ccc2[nH]1`, for which the survival was 91%.

As to `COc1ccc(Cl)cc1NC(=O)c1cnc(N2CCCCC2)c2ccccc12`, the survival is 78%. Next, `COc1cc(NC(=O)c2ncn(-c3ccccc3)n2)cc(OC)c1`: 63%.

As for `Cc1ccc(NC(=O)N2CCN(c3cc(-c4noc(C)n4)ccc3C)CC2)c(F)c1`, the survival was -5% (active). In the case of `O=C(Cn1ccn(-c2ccc(F)cc2)c(=O)c1=O)Nc1ccccc1C(F)(F)F`, the survival was 50%. As to `CC(NC(=O)C1CCN(c2nc3ccccc3nc2C(F)(F)F)CC1)c1ccccc1` (stereo not given), the survival is 37% (active). Take `O=C(O)CCN1CCCC1`: the survival was 78%. The result for `Cc1ccc(Cn2cc(C(=O)c3ccc(C)cc3)c(=O)c3ccc(C)nc32)cc1` reads 24% (active).

`COc1cc(NC(=O)c2noc3c2CCc2ccccc2-3)cc(OC)c1OC`: the survival is 88%. For `O=C(NCc1ccc2c(c1)CCN2C(=O)c1ccc(Cl)cc1)c1ccco1`, the survival is 80%. `CC(=O)c1cccc(NS(=O)(=O)c2cccc(S(=O)(=O)c3ccc(Br)cc3)c2)c1`: the survival is 55%. `COc1ccccc1-c1noc(-c2ccc(N3CCN(c4ccccc4)CC3)c([N+](=O)[O-])c2)n1`: the survival is 44% (active). Next, `Cn1c(C(C(=O)NCC2CCCO2)N(Cc2ccc(F)cc2)C(=O)Cn2nnc3ccccc32)nc2ccccc21` (stereo not given): 95%; `O=C(NCC(=O)N1CCCCC1)c1ccccc1`: 97%; `Cc1ccc(/C=C/c2onc(C)c2S(=O)(=O)N2CCC(C(=O)NCc3ccc(OC(C)C)cc3)CC2)cc1`: 69%.

Consider `CCc1ccc(NC(=O)Cn2ccn(Cc3ccccc3OC)c(=O)c2=O)cc1`, for which the survival is 46% (active).

In the case of `Cc1ccc2sc(N3CCN(C(=O)CCS(=O)(=O)c4ccc(F)cc4)CC3)nc2c1C`, the survival was 115%. For `C=CCn1c(NC)nc2c1c(=O)[nH]c(=O)n2C`, the survival was 105%.

Consider `Cc1ccc2oc(-c3ccc(Cl)c(NC(=O)c4ccc(-c5ccccc5[N+](=O)[O-])o4)c3)nc2c1`, for which the survival was 74%. Turning to `CCCN(C(=O)c1cc2c(=O)oc3ccccc3c2s1)c1ccc(CC)cc1`, the survival is 31% (active). Next, `Cc1ccc(C(=O)Nc2nnc(S(=O)(=O)N(C)Cc3ccc(Cl)cc3)s2)cc1`: 99%; `O=C(NC1CC(=O)N(c2ccc(Cl)cc2)C1)c1ccc2c(c1)OCO2` (stereo not given): 78%; `Cc1cc(C)cc(NC(=O)Cn2c(=O)c3ccccc3n3nncc23)c1`: 83%. For the compound `CCCCc1nc2ccccc2n2c(-c3ccc(OC)cc3)c3c(=O)n(C)c(=O)n(C)c3c12`, the survival is 49%. Regarding `O=C(Cn1c(=O)c(C(F)(F)F)nc2ccccc21)Nc1cccc(Br)c1`, the survival was 99%. Consider `CCSc1ncc(Cl)c(C(=O)N(Cc2ccccc2)Cc2ccco2)n1`, for which the survival was 106%.

With `Cc1cccc(NC(=O)CSc2nc(C)c(Cc3ccccc3)c(=O)[nH]2)c1`, the survival was 18% (active). The result for `CC(C)c1ccc2oc(-c3ccc(Cl)c(NC(=O)c4cccs4)c3)nc2c1` reads 5% (active); that for `Cc1ccc2nc(-c3cccc(NC(=O)CSc4ccc(Cl)cc4)c3)oc2c1`, 56%. The result for `O=C(Nc1nnc(S(=O)(=O)N2CCc3ccccc32)s1)c1cccc(Cl)c1` reads 1% (active); that for `CC(C)c1ccc(OCC(O)CN2CCN(c3ccc(F)cc3)CC2)cc1` (stereo not given), 56%; that for `Cc1cc(C)cc(C(=O)Nc2ccc(-c3nc4ncccc4o3)cc2)c1`, 56%. Next, `C#CCn1c(C2CC(=O)N(c3ccc(OCC)cc3)C2)nc2ccccc21` (stereo not given): 62%; `CC(=O)Nc1ccc(S(=O)(=O)NC2=NCN(CCO)CN2)cc1`: 89%; `CCCC(=O)Oc1c(Sc2ccc(C)cc2)c(C)nn1-c1ccccc1`: 56%. Consider `O=C(CSc1nc2c(oc3ccccc32)c(=O)n1-c1ccccc1)Nc1ccc(F)c(Cl)c1`, for which the survival is 86%. As to `CCS(=O)(=O)N1CCN(Cc2ccccc2)CC1`, the survival was 72%.

As for `Cc1c(C(=O)NCc2cccc(Br)c2)oc2ccc3c(c12)C(=O)CC(C)(C)O3`, the survival was 61%.

Turning to `Cc1ccc(-c2nc(CCNC(=O)C(=O)Nc3ccc(C)c(C)c3)cs2)cc1`, the survival was 20% (active).

For the compound `COc1ccc(-c2cc(C(F)(F)F)nc(SCC(=O)NCc3ccc(OC)c(OC)c3)n2)cc1`, the survival is 60%.

Consider `O=C(c1ccccc1F)N1CCC(c2nc3c(nnn3Cc3cccc(F)c3)c(=O)[nH]2)CC1`, for which the survival is 47%. As for `COc1ccc(CCC(=O)N2CCc3c([nH]c4ccccc34)C2c2ccc(F)cc2)cc1` (stereo not given), the survival was 83%. Next, `CCn1c(SCCOc2ccccc2F)nc2ccccc21`: 0% (active). Next, `COc1ccc(Cl)cc1NC(=O)CN1C(=O)C(C)(C)c2cc(S(=O)(=O)N3CCCCC3)ccc21`: 70%; `COc1cc(OC)c(NC(=O)c2c3c(nc4ccccc24)C(=O)N(C2CCCCC2)C3)cc1Cl`: 60%. The result for `CN1C(=O)Cc2cc(S(=O)(=O)CCC(=O)Nc3ccc(OC(F)(F)F)cc3)ccc21` reads 71%; that for `COc1ccc(CCNC(=O)CCc2c(C)nc3c(c(C)nn3-c3ccccc3)c2C)c(OC)c1`, 53% (active).

For `Cc1ccc(CNC(=O)CSc2ncc(S(=O)(=O)c3ccc(C)c(Cl)c3)c(=O)[nH]2)cc1`, the survival is 77%. In the case of `COc1ccc(CCn2c(=O)c3cccnc3n(CC(=O)Nc3c(C)cccc3C)c2=O)cc1OC`, the survival was 90%. With `O=C(COc1ccc(Cl)cc1)Nc1nnc2n1CCS2`, the survival is 124%. The result for `Cc1cccc(OCc2nc(CC(=O)Nc3ccc(C)c(C)c3)cs2)c1` reads 85%.

In the case of `Cc1ccc(CNC(=O)CCS(=O)(=O)c2ccc3c(c2)CC(C)N3C(=O)C2CC2)cc1` (stereo not given), the survival was 91%.

Consider `Cc1ccc(-c2nnc(Nc3cccc(Cl)c3)c3ccccc23)cc1S(=O)(=O)N1CCN(C)CC1`, for which the survival was 87%.

With `Cc1cccc(Oc2ccc(NC(=O)CCC(=O)OCC(=O)c3ccc(Br)cc3)cc2)c1C`, the survival is 68%.

On to `N#Cc1nc(-c2ccc(COc3ccccc3)o2)oc1NCc1cccnc1`, for which the survival is 44% (active).

On to `c1ccc2c(c1)nc1n2CCC1`, for which the survival is 96%. The result for `COc1cccc(NS(=O)(=O)c2ccc3[nH]cc(C(=O)NCCc4ccccc4)c(=O)c3c2)c1` reads 83%.
